# Records with an inconclusive call do not appear. Values without a mark were called inactive. Activity calls are given as the source filed them. Calls come from the whole dose curve; as a rule, active = well fitted cell-killing curve with a large enough effect in the repeat runs (not every such curve was filed as active); inconclusive = weak or mixed curves, or effect the other way; inactive = no such curve, though single readings can be large or run the other way.
# Experiment: qHTS assay to identify small molecule antagonists of the estrogen related receptor signaling pathway with the pleiotropic PPARgamma coactivator (PGC) from Tox21 10K library - cell viability counter screen (AID 1224840); note: nearly all actives have a fitted effect of over 40% in size
# Conditions: PGC/ERR reporter cells viability, CellTiter-Fluor, 17.5 h; series mostly up to 92.4 µM
# Excerpt: National Center for Advancing Translational Sciences [NCATS]
# NIH Chemical Genomics Center [NCGC]
# U.S. Environmental Protection Agency [EPA]
# National Institutes of Environmental Health Sciences [NIEHS]
# National Toxicology Program [NTP]
# U.S. Food and Drug Administration [FDA]
# Estrogen related receptors (ERRs), the first orphan nuclear receptors discovered, play an important role in the control of cellular energy metabolism. ERRs are required for high-energy production in response to the environmental challenges. The pleiotropic PPARgamma coactivator (PGC) is a major partner of ERR and a key regulator in energy homeostasis. Together they have been implicated in the etiology of metabolic disorders such as Type 2 diabetes and metabolic syndrome. ERR-alpha was also identified as an adverse marker for breast cancer progression; ERR-alpha-positive tumors have a poor prognosis. To screen and to identify environmental compounds that perturb the ERR and PGC/ERR signaling pathways could provide valuable information for potential therapeutic or preventive measures in the treatment of metabolic disease. To differentiate true PGC/ERR antagonists or agonist from cytotoxic substances, the assay is multiplexed with cell viability assay.
# Tox21 Assay Protocol Summary:
# The PGC/ERR cells were dispensed at 2,000 cells/5 ul/well in 1536-well white plates using a Multidrop dispenser. After the assay plates were incubated at a 37 C/5% CO2 incubator for 6 hours, 23 nL of compounds dissolved in DMSO, positive and negative controls or DMSO only was transferred to the assay plate by a pin tool. The plates were incubated at 37 C for 17.5 hours. 1 ul/well of CellTiter-Fluor reagent was added into the assay plates using a Flying Reagent Dispenser. After 30-minute incubation at 37 C/5% CO2, the fluorescence intensity in the plates was measured using a ViewLux plate reader.
# % is set by controls: 0 for no effect and ±100 for the full control effect.
Compound,outcome,"viability change, negative = cytotoxic"
CC(C)N1C(=O)c2ccccc2C1=O,inactive,
CC(C)c1cccc(C(C)C)c1N,inactive,
CC/C=C\C#N,inactive,
OC/C=C/c1ccccc1,inactive,
CCCCCCCCCCC1CO1 (stereo not given),inactive,
CCCCCCOC(=O)CC(CC(=O)OCCCCCC)(OC(=O)CCC)C(=O)OCCCCCC,inactive,
CC(C)CCOC(=O)CC(C)C,inactive,
CC(=O)O[C@H](CC(=O)[O-])C[N+](C)(C)C,inactive,
CCC(=O)Nc1cccc(N)c1,inactive,
C[C@H]1O[C@@H](n2cc(F)c(=O)[nH]c2=O)[C@H](O)[C@@H]1O,inactive,
CCCCCCCCCCCCI,inactive,
COC(C(=O)O)c1ccccc1 (stereo not given),inactive,
C1=C\CC/C=C\CC/C=C\CC/1,inactive,
C=C(C)C(=O)OCCCCCCCCCCCCCCCCCC,,1.61% [at 19 µM]
CCCCCCCCCCCCCCCCCC(=O)OCCCCCCCCCCCCCC(C)C,inactive,
CCCCCCC(=O)OCC,inactive,
Cc1onc(-c2ccccc2)c1-c1ccc(S(N)(=O)=O)cc1,inactive,
CCCCCN(CCCCC)C(=O)C(CCC(=O)O)NC(=O)c1ccc(Cl)c(Cl)c1 (stereo not given),inactive,
CC(C)c1cccc(O)c1,inactive,
O=C(O)C(O)[C@H](O)[C@@H](O)[C@H](O)[C@H](O)CO (stereo not given in full),inactive,

Compound,outcome,"viability change, negative = cytotoxic"
CCC(C)(C)C1CCC(OC)CC1 (stereo not given),inactive,
CCCC(C)C(=O)O (stereo not given),inactive,
C/C=C1\C(=O)C[C@H]2[C@@H]3CCC4=CC(=O)CC[C@]4(C)[C@H]3CC[C@]12C,inactive,
CC1=CC(C)C(C=O)C(C)C1 (stereo not given),inactive,
CN(C)C(=O)Nc1ccccc1,inactive,
CCCCC=O,inactive,
C#CC(O)CCCCC (stereo not given),inactive,
CC1(C)SC(C)(C)SC(C)(C)S1,inactive,
Cc1c(F)cc2c(=O)c(C(=O)O)cn3c2c1CCC3C (stereo not given),inactive,
CC(C)(O)c1ccccc1,inactive,
CCCCCCCCCCCCCCC,inactive,
CC(C=O)Cc1ccc(C(C)C)cc1 (stereo not given),inactive,
CC(C)(C)OC(=O)N1C[C@@H](F)C[C@H]1C(=O)O,inactive,
CCO[Si](C)(OCC)OCC,inactive,
CC(C)CCCC(C)NCCC(C)C (stereo not given),inactive,
CCCOc1ccccc1-c1nc2n[nH]nc2c(=O)[nH]1,inactive,
CC(=O)N[C@@H](CCC(N)=O)C(=O)O,inactive,
OCC(O)[C@@H](O)[C@H](O)[C@H](O)CO[C@H]1O[C@H](CO)[C@@H](O)[C@H](O)[C@H]1O (stereo not given in full),inactive,
Cn1ccc2cc3c(cc21)CCN3C(=O)Nc1cccnc1,,-15.1% [at 19 µM]
C1CCCCCCCCCCC1,,11% [at 19 µM]

# — PubChem BioAssay (Tox21)
